# Records with an inconclusive call do not appear. A call without a number means that no potency is given here. Activity calls are given as the source filed them. Unless noted, calls follow the shape of the dose curve; as a rule, active = well fitted curve in the direction sought with a large enough effect; inconclusive = small, poorly fitted or top-dose-only effect, or another doubt; inactive = no such curve, though single readings can be large; an effect the other way counts as inactive or inconclusive.
# Legend:
# [1] = P-glycoprotein substrates identified in KB-8-5-11 adenocarcinoma cell line, qHTS therapeutic library screen (AID 1346987); also: nearly all actives have a fitted effect of over 65% in size; also: potency is read from the fitted curve at half-maximal effect
# In short: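 KB-8-5-11: colchicine-selected sub-line of KB-3-1 over-expressing P-gp; assay medium lacked colchicine. 72 h drug exposure at 37 degree C, CellTiter-Glo.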
# [2] = NS1 protein of Zika virus - qHTS assay to identify small molecule inhibitors in human HEK 293 cells (AID 1347053); also: nearly all actives have a fitted effect of over 55% in size
# In short: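 HEK 293 cells, seeded 20 h at 37 C, were pretreated with compound 1 h, then infected with ZIKV MR766 (MOI = 0.5) for 24 h. NS1 was read by TR-FRET with two anti-NS1 antibodies, normalized to uninfected and infected wells.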
# [3] = P-glycoprotein substrates identified in KB-3-1 adenocarcinoma cell line, qHTS therapeutic library screen (AID 1346986); conditions: KB-3-1 parental cells viability, CellTiter-Glo, 72 h; at 44.5 µM (top of the series); also: nearly all actives have a fitted effect of over 60% in size
# In short: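 Counter-screen: cherry-picked hits retested in the KB pair and in HEK-293 pcDNA/MDR-19 cells ± tariquidar. Primary screen used 72 h CellTiter-Glo viability in KB-3-1 and KB-8-5-11.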
# [4] = Natriuretic polypeptide receptor (hNpr1) antagonism - Pilot counterscreen GloSensor control cell line (AID 1347045; calls by dose curve)
# In short: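 HEK293 cells carrying the GloSensor cGMP sensor (GIP/pGS-40F) were loaded with 2% GloSensor reagent for 2 h, exposed to compounds for 30 min, and then stimulated with 50 uM sodium nitroprusside for 20 min at room temperature.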
# [5] = target: Atrial natriuretic peptide receptor 1 (Homo sapiens) (UniProt P16066); experiment: Natriuretic polypeptide receptor (hNpr1) antagonism - Pilot screen (AID 1347049; calls by dose curve;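 also: agonist-evoked cGMP luminescence read 20 min after hNppA addition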)
# In short: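 Readout is cGMP-driven firefly luciferase luminescence in HEK293 cells carrying hNpr1 and a PDE5-domain GloSensor, read before and 20 min after 0.1 nM hNppA stimulation. Cells had 2% substrate reagent for 2 h and test compound for 30 min.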
# [6] = target: Atrial natriuretic peptide receptor 2 (Homo sapiens) (UniProt P20594); experiment: Natriuretic polypeptide receptor (hNpr2) antagonism - Pilot subtype selectivity assay (AID 1347050; calls by dose curve)
# Procedure: F. Fan, B. F. Binkowski, B. L. Butler, P. F. Stecha, M. K. Lewis, K. V. Wood, Novel genetically encoded biosensors using firefly luciferase. ACS Chem Biol 3, 346-351 (2008).
# PROTOCOL TABLE (as described by Inglese J, Shamu CE and Guy RK. 2007)
# (§1) SEQUENCE No. (e.g., 1, 2, 3, etc.); […] (e.g., Cells, Incubation, Reagent, etc.); VALUE and DESCRIPTION.
# 1. Cells. Seed 1500 HEK293 cGMP-sensor cells expressing hNpr2 per well in 4uL into Greiner 1536-well white/solid bottom high base, TC plates.
# 2. Incubation. Incubate plated cells at 37C in 5% CO2, 95% RH overnight.
# 3. Reagent. Add 1uL per well GloSensor reagent from Promega (2% final concentration) or CO2 independent media vehicle control to respective columns of Greiner 1536-well plates.
# 4. Incubation. Incubate plated cells at ambient temperature for 2 h., protect from light.
# 5. Compounds. Library compounds and DMSO vehicle control added at 23nL per well, transferred by Pin Tool.
# 6. Incubation. Incubate plated cells for 30 min. at ambient temperature, protect from light.
# 7. Detector. GloSensor baseline pre-read luminescence measured using CCD-based camera (Viewlux).
# 8. Compound. Add 1uL of hNppC peptide to 1 nM final concentration to stimulate hNpr2 or CO2 independent media as vehicle control.
# 9. Incubation. Incubate treated cells at ambient temperature for 20 min., protect from light.
# 10. Detector. GloSensor post-hNppC luminescence measured using CCD-based camera (Viewlux).
# NOTES (numbers refer to Sequence numbers above)
# 1. HEK293 cells expressing hNpr2 and GIP/pGS-40F were grown to 85-95% confluence (48-72 h) in T175 culture flasks (CO2 independent media supplemented with 10% FBS, 1% Pen/Strep antibiotics, and 1 ug/mL puromycin). Trypsinize and harvest cells from T175 culture flasks and filter through 40 um cell strainer. Cells counted with Invitrogen Countess (30,000,000 - 50,000,000 cells/flask). Cells diluted to a final concentration of 375 cells/uL in CO2 independent media and a Millipore multidrop used to dispense 1500 cells per well (4uL/well) into 9 x1536-well Greiner White/Solid bottom, high base tissue-culture treated (TC) plates and one Aurora 1536-well Black/Clear bottom, low base, TC plate (for visual inspection of cell health throughout the duration of the assay).
# 2. Cells incubated for 24 h. at 37C in 95% RH incubator with metal lid having gas-exchange holes.
# 3. Prepare GloSensor Reagent (Promega): Reconstitute GloSensor luciferase substrate by adding 8.2mL Hepes buffer to 250mg substrate, mix well, protect from light and stored at -80C. Prepare a fresh 12% GloSensor solution in CO2 independent supplemented plating media (see above). […]
# 7. Read cellular baseline GloSensor luminescence in presence of test library compounds on the ViewLux [Exposure = 10 s.; Gain = High; Speed = Slow; and Binning = 2X.] […]
# [7] = target: T1, Tyrosine-protein phosphatase non-receptor type substrate 1 (Homo sapiens) + Leukocyte surface antigen CD47 (Homo sapiens) (UniProt P78324+Q08722); experiment: CD47-SIRPalpha protein protein interaction - LANCE assay qHTS validation (AID 1347057; active = well fitted curve in the direction sought with a large enough effect in the signal ratio, with a control signal flat, not every such curve was filed as active; the % refers to the signal ratio)
# In short: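 First, His-tagged CD47 and Eu-labelled anti-His antibody met the compound for 30 min; next, site-specifically biotinylated SIRPalpha was added for 30 min; finally streptavidin-APC was added before reading the TR-FRET ratio.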
# [8] = target: T1, Tyrosine-protein phosphatase non-receptor type substrate 1 (Homo sapiens) + Leukocyte surface antigen CD47 (Homo sapiens); experiment: CD47-SIRPalpha protein protein interaction - HTRF assay qHTS validation (AID 1347058; active = well fitted curve in the direction sought with a large enough effect in the signal ratio, not every such curve was filed as active; the % refers to the signal ratio)
# Excerpt: SIRPalpha is a myeloid cell expressed immunomodulatory receptor that binds the tumor expressed immune checkpoint CD47. Therapeutic disruption of this interaction leads to immune-mediated tumor rejection. This assay was used to quantitate CD47-SIRPalpha binding biochemically and evaluate chemical libraries for novel CD47-SIRPalpha inhibitors. To recapitulate the biological interaction of CD47 and SIRPalpha, we designed expression constructs to produce their recombinant, soluble, extracellular interaction domains. CD47 was produced with an N-terminal 6His tag. SIRPalpha was produced with an N-terminal Avi-Tag for site-specific biotin incorporation. The CD47-SIRPalpha interaction was measured by TR-FRET using affinity tag linked reagents (anti-6His-Eu donor and streptavidin-XL665 acceptor). SIRPalpha without biotin incorporation was used as a positive control inhibitor.
# as §1
# 1a. Reagent. 3 uL CD47-His (12.5 nM) and Anti-His Eu Donor reagent (0.7 nM) added to respective wells in Assay buffer; white/solid bottom high base, med bind 1536-well plates (Greiner 789075)
# 1b. Reagent. 2 uL Assay buffer negative control for background fluorescence
# 2. Reagent. 23 nL library compounds (7-pt, 1:4 intraplate titration series) or DMSO control transferred by Pin Tool
# 3. Centrifuge. Centrifuge plate for 30 s at 1000 RPM
# 4. Incubation.#Incubate reagents at room temperature for 30 min, protected from light
# 5. Reagent. 2 uL SIRPalpha-biotin (100 nM) in Assay buffer
# 6. Incubation.#Incubate reagents at room temperature for 30 min, protected from light
# 7. Reagent. 1 uL SAV-XL665 (85 nM) acceptor reagent added to respective wells
# 8. Centrifuge. Centrifuge plate for 30 s at 1000 RPM
# 9. Incubation. Incubate reagents at room temperature for 30 min, protected from light
# 10. Detector. Measure Top TR-FRET on EnVision (Eu/APC filter set); calculate ratio Ch1/Ch2
# 1. Assay buffer composition.#Phosphate buffered saline (PBS; 10 mM Phosphate, 137 mM NaCl, and 2.7 mM KCl; pH 7.4), 0.05% IGEPAL CA-630
# 2. 23nL of […] library compounds (7 plates) or DMSO vehicle control transferred to 9 Greiner white/solid bottom high base, TC plates in 7 interplate 1:5 titrations (see Yasgar, A. et al. 2008) with Pintool. Two of the 9 plates are DMSO-only in compound field at beginning and end of compound library-treated plates.
# 10. Detector settings#Mirror = LANCE/DELFIA Dual Enh; Ex. Filter = UV2[TRF] 320; Em. Filter = APC 665; 2nd Em. Filter = Europium 615; Measurement h = 6.5; Ex. light (%) = 100; Delay = […]; Window t = 100 us; No. Seq. windows = 1; Time between flashes = 2000us; No. of flashes = 100; No. of flashes for 2nd detector = 100; Calculation: "Ratio Ch1/Ch2"
# [9] = target: T1, Tyrosine-protein phosphatase non-receptor type substrate 1 (Homo sapiens) + Leukocyte surface antigen CD47 (Homo sapiens); experiment: CD47-SIRPalpha protein protein interaction - Alpha assay qHTS validation (AID 1347059);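 also: bead proximity luminescence from CD47 binding SIRPalpha after compound preincubation with SIRPalpha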
# In short: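 Binding is measured by AlphaScreen proximity: Ni-NTA acceptor beads capture His-CD47, streptavidin donor beads capture biotin-SIRPalpha. Each of three additions (SIRPalpha with compound, CD47, beads) incubates 30 min at room temperature protected from light.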
# T1 sequence (P78324 whole entry, looked up): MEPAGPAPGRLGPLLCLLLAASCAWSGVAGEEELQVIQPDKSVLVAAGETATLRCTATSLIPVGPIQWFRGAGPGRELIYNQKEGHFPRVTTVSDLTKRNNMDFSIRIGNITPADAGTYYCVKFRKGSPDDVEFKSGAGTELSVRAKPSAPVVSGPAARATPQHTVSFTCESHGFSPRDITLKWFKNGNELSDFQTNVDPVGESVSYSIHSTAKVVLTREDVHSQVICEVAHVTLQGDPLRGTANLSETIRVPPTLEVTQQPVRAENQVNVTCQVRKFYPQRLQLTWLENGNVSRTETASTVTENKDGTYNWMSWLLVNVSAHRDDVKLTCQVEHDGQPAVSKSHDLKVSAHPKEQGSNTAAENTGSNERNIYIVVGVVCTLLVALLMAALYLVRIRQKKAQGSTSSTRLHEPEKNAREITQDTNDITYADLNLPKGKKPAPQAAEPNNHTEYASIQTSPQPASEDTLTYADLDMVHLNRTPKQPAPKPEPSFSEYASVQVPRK
# T1 sequence (Q08722 whole entry, looked up): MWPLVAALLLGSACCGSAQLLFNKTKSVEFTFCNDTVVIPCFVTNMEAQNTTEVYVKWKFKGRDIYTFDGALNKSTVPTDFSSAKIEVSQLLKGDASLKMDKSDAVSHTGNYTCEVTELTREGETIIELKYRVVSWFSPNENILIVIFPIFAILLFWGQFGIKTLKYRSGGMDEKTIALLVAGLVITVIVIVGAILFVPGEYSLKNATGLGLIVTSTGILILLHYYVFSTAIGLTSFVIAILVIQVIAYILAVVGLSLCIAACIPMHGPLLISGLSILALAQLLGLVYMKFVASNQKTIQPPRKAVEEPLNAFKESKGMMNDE
# Atrial natriuretic peptide receptor 2 (Homo sapiens), sequence (P20594 whole entry, looked up): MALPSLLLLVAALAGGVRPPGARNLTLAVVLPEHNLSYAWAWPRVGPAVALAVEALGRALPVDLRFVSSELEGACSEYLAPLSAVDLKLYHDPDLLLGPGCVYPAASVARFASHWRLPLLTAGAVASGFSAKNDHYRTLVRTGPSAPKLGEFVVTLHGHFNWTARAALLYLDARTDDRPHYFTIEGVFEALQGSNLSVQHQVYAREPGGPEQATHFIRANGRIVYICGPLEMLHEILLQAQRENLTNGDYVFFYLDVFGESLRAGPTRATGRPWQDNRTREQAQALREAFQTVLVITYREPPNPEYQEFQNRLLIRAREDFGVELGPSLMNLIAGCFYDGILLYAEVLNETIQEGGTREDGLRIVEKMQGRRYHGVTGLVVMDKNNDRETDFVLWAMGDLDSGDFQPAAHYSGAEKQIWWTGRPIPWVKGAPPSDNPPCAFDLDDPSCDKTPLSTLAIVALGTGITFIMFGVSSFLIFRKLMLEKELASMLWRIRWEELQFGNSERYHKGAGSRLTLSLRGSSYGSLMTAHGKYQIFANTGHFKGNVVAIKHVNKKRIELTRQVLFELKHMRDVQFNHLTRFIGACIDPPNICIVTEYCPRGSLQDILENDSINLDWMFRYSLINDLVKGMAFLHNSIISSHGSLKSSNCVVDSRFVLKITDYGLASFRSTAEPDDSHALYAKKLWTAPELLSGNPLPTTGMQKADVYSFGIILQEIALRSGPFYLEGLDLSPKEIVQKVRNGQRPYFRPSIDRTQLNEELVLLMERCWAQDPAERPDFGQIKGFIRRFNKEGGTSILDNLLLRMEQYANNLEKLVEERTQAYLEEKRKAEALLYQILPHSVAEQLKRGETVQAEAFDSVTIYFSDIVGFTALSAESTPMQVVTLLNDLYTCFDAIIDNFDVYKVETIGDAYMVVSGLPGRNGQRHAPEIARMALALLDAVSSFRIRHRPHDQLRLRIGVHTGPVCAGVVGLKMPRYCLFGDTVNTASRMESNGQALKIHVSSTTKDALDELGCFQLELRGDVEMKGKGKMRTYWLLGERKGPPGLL
# Atrial natriuretic peptide receptor 1 (Homo sapiens), sequence (P16066 whole entry, looked up): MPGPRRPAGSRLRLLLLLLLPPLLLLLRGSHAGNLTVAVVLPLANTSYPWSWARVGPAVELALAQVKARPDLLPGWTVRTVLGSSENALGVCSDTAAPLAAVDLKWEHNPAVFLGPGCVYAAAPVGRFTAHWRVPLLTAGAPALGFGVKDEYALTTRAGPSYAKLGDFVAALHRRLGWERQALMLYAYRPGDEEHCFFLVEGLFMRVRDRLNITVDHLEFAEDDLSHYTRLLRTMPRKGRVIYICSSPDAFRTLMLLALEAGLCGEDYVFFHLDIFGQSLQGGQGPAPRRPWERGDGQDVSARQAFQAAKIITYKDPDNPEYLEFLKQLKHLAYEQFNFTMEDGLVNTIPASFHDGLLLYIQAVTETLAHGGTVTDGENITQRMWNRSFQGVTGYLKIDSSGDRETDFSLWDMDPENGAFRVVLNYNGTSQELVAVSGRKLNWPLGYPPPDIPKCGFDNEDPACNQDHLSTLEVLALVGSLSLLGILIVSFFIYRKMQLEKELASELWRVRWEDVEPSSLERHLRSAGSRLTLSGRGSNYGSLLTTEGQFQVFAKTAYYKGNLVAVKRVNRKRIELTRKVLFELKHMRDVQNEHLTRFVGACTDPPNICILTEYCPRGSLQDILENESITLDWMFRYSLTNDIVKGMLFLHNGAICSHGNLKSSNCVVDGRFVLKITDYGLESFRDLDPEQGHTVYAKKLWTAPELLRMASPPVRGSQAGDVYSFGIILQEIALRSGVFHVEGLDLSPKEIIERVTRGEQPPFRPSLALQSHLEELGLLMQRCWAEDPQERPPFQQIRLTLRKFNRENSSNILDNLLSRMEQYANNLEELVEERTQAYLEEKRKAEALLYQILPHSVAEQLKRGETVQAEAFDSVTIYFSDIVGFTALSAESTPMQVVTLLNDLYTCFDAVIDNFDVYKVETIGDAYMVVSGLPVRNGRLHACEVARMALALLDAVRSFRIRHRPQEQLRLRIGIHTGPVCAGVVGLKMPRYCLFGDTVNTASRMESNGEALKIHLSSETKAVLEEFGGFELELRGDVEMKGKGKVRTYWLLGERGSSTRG
structure (smiles),measurement,setting,value
CN(C)CCc1c[nH]c2ccc(O)cc12,Potency,[1],inactive
CN1CCc2cc(Cl)c(O)cc2[C@H]2c3ccccc3CC[C@@H]21,Potency,[1],inactive
same,Potency,[2],inactive
C[C@]12Cc3nonc3C[C@@H]1CC[C@@H]1[C@@H]2CC[C@@]2(C)[C@H]1CC[C@]2(C)O,Potency,[1],5.8 µM (active)
same,Potency,[2],inactive
COc1ccc2c3c1O[C@H]1[C@@H](O)C=C[C@H]4[C@@H](C2)N(C)CC[C@@]341,Potency,[1],inactive
COc1ccc2c(C(=O)c3ccc(Cl)cc3)c(C)n(CC(=O)O)c2c1,outcome,[3],inactive
same,Potency,[1],inactive
same,Potency,[2],inactive
Oc1ccc2[nH]cc(CCCCN3CC=C(c4ccccc4)CC3)c2c1,Potency,[1],inactive
same,Potency,[2],inactive
CC[C@H]1C[C@@H]2C[C@H]3c4[nH]c5ccc(OC)cc5c4CCN(C2)[C@@H]13,Potency,[1],inactive
same,Potency,[2],inactive
CC[C@H]1C[C@H]2[C@@H]3CCC4=CC(=O)CC[C@@H]4[C@H]3CC[C@]2(C)[C@H]1O,outcome,[3],inactive
same,Potency,[2],inactive
C[C@@H]1CN(C2CCC(C#N)(c3ccc(F)cc3)CC2)CC[C@]1(C(=O)O)c1ccccc1 (some centres not stated),Potency,[1],inactive
same,Potency,[2],inactive
OC(c1ccccc1)(c1ccccc1)C1CCNCC1,Potency,[1],inactive
same,Potency,[2],inactive
CC(C)=C[C@@H]1[C@@H](C(=O)OCc2coc(Cc3ccccc3)c2)C1(C)C,Potency,[1],inactive
same,Potency,[2],inactive
CCOC(=O)NC(C)(C)Cc1ccc(Cl)cc1,Potency,[1],inactive
same,Potency,[2],inactive
CCOP(=S)(OCC)O/N=C(\C#N)c1ccccc1,Potency,[1],inactive
same,Potency,[2],inactive
COc1ccc(C(=O)N2CCCC2=O)cc1,Potency,[1],inactive
same,outcome,[4],inactive
same,outcome,[5],inactive
same,outcome,[6],inactive
same,Potency,[2],inactive
same,outcome,[7],inactive
same,outcome,[8],inactive
same,outcome,[9],inactive
CNC(C)Cc1ccccc1OC (configuration not stated),Potency,[1],inactive
same,Potency,[2],inactive
Cc1nc2ccccc2c(=O)n1-c1ccccc1Cl,Potency,[1],inactive
same,Potency,[2],inactive
COP(=S)(OC)Oc1ccc(S(N)(=O)=O)cc1,Potency,[1],inactive
same,Potency,[2],inactive
CC[C@]1(O)CC[C@H]2[C@@H]3CCC4=CCCC[C@@H]4[C@H]3CC[C@@]21C,Potency,[1],6.51 µM (active)
same,Potency,[2],inactive
CCC(=O)O[C@H]1CC[C@H]2[C@@H]3CCC4=CC(=O)CC[C@]4(C)[C@H]3CC[C@]12C,Potency,[1],2.78 µM (active)
same,Potency,[2],inactive
CCCCC1C(=O)NC(=O)N(C2CCCCC2)C1=O (configuration not stated),Potency,[1],inactive
CCC1(CC)C(=O)NC(=O)NC1=O,Potency,[1],inactive
same,Potency,[2],inactive
CNC(C)Cc1ccc2c(c1)OCO2 (configuration not stated),Potency,[1],inactive
same,Potency,[2],inactive
Cc1c(Cl)c(=O)oc2cc(OP(=O)(OCCCl)OCCCl)ccc12,Potency,[1],6.51 µM (active)
same,Potency,[2],inactive
CC(C)NCC(O)c1ccc(N)c(C#N)c1 (configuration not stated),Potency,[1],inactive
same,Potency,[2],inactive

# Reference: PubChem BioAssay (NCATS)
